Reference: PubChem BioAssay (NCATS)
Results filed as inconclusive are left out. The source made the active and inactive calls. Unless noted, the call rests on the fitted dose curve; in most records, active means well fitted curve in the direction sought with a large enough effect; inconclusive means small, poorly fitted or top-dose-only effect, or another doubt; inactive means no such curve, though single readings can be large; an effect the other way counts as inactive or inconclusive.

Assays:
[1] = molecular target: Ubiquitin carboxyl-terminal hydrolase 1 (Homo sapiens) (UniProt O94782); assay: Inhibitors of USP1/UAF1: Pilot qHTS (AID 504865);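 further: rhodamine fluorescence freed from ubiquitin-rhodamine substrate followed over time; top concentration of the series differs between compounds; on the % scale 0 is the no-effect control and ±100 the full control effect; nearly all actives have a fitted effect of over 35% in size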
In short: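 Enzyme-free wells gave the negative control, while test wells held 1nM USP1/UAF1 preincubated with compound for 15 min at room temperature. Ub-Rho at 150nM final started the reaction, and fluorescence at 480/540 nm was recorded kinetically.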

[2] = molecular target: Luciferin 4-monooxygenase (Photinus pyralis) (UniProt P08659); assay: Biochemical firefly luciferase enzyme assay for NPC (AID 624030);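 further: purified P. pyralis luciferase at 10 nM with luciferin and ATP substrate; 0% = DMSO and -100% = full luciferase inhibition by PTC124 control; nearly all actives have a fitted effect of over 70% in size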
In short: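 Direct inhibition of firefly luciferase enzyme (10 nM final, 50 mM Tris Acetate) assessed by luminescence within 5 minutes. Percent activity scaled between DMSO and PTC124 positive control, with concentration-effect curves classified by fit quality and response.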

[3] = S16 Schwann cell viability assay (CellTiter-Glo assay) (AID 624031);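 further: native untransfected S16 rat Schwann cells; cellular ATP luminescence as a viability measure; plate controls were DMSO-treated cells for no effect and cell-free wells for full effect; nearly all actives have a fitted effect of over 70% in size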
In short: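 Cells were seeded at 500-750 per well in phenol red-free DMEM with 10% FBS and left overnight. Compounds or DMSO were pinned in, incubation ran 24 h at 37 °C/5% CO2, then CellTiter-Glo reagent was added and luminescence measured.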

[4] = S16 Schwann cell PMP22 intronic element firefly luciferase assay (AID 624032); further: potency means the concentration at half of the fitted maximal effect; nearly all actives have a fitted effect of over 30% in size
In short: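 Luciferase reporter of PMP22 intronic-element expression in stably transfected S16 rat Schwann cells, read by ONE-Glo luminescence after 24 h compound exposure at 37 C. Activity scaled between DMSO (0%) and positive-control PTC124; concentration-effect curves quality-classified.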

[5] = S16 Schwann cell PMP22 intronic element beta-lactamase assay (AID 624044; calls by dose curve;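 further: 0% = DMSO and -100% = potassium clavulanate positive control; nearly all actives have a fitted effect of over 15% in size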)
In short: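 Beta-lactamase reporter under a PMP22 intronic regulatory element in stable S16 rat Schwann cells; 24 h compound exposure. 460 nm blue signal normalized between DMSO (0%) and potassium clavulanate, with 535 nm FRET tracking viability; curves classed by r2 and response.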

[6] = qHTS profiling for inhibitors of Plasmodium falciparum proliferation (AID 504749);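 further: 0% = DMSO vehicle and full inhibition = artemisinin control; nearly all actives have a fitted effect of over 60% in size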; conditions: P. falciparum in erythrocytes, SYBR Green DNA, 72 h, at 28.7 µM (top of the series)
In short: (§1)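 SYBR Green fluorescence of parasite DNA, read after lysis and overnight dark incubation, measured growth over 72 h in erythrocyte culture at 0.3% parasitemia and 2.5% hematocrit. Data normalised to DMSO and 0.29 uM artemisinin, with plate-drift correction.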

3D7 = assay: as above; conditions: P. falciparum in erythrocytes, SYBR Green DNA, 72 h; series mostly up to 28.7 µM
In short: as §1

7G8 = assay: as above; conditions: P. falciparum in erythrocytes, SYBR Green DNA, 72 h; series mostly up to 28.7 µM
In short: as §1

AA1029 = assay: as above; conditions: P. falciparum in erythrocytes, SYBR Green DNA, 72 h; series mostly up to 28.7 µM
In short: as §1

AS120 = assay: as above; conditions: P. falciparum in erythrocytes, SYBR Green DNA, 72 h; series mostly up to 28.7 µM
In short: as §1

ATS189 = assay: as above; conditions: P. falciparum in erythrocytes, SYBR Green DNA, 72 h; series mostly up to 28.7 µM
In short: as §1

ATS95 = assay: as above; conditions: P. falciparum in erythrocytes, SYBR Green DNA, 72 h; series mostly up to 28.7 µM
In short: as §1

C2A = assay: as above; conditions: P. falciparum in erythrocytes, SYBR Green DNA, 72 h; series mostly up to 28.7 µM
In short: as §1

CP185 = assay: as above; conditions: P. falciparum in erythrocytes, SYBR Green DNA, 72 h; series mostly up to 28.7 µM
In short: as §1

CP191 = assay: as above; conditions: P. falciparum in erythrocytes, SYBR Green DNA, 72 h; series mostly up to 28.7 µM
In short: as §1

CP192 = assay: as above; conditions: P. falciparum in erythrocytes, SYBR Green DNA, 72 h; series mostly up to 28.7 µM
In short: as §1

CP194 = assay: as above; conditions: P. falciparum in erythrocytes, SYBR Green DNA, 72 h; series mostly up to 28.7 µM
In short: as §1

CP201 = assay: as above; conditions: P. falciparum in erythrocytes, SYBR Green DNA, 72 h; series mostly up to 28.7 µM
In short: as §1

CP203 = assay: as above; conditions: P. falciparum in erythrocytes, SYBR Green DNA, 72 h; series mostly up to 28.7 µM
In short: as §1

CP211 = assay: as above; conditions: P. falciparum in erythrocytes, SYBR Green DNA, 72 h; series mostly up to 28.7 µM
In short: as §1

CP215 = assay: as above; conditions: P. falciparum in erythrocytes, SYBR Green DNA, 72 h; series mostly up to 28.7 µM
In short: as §1

CP217 = assay: as above; conditions: P. falciparum in erythrocytes, SYBR Green DNA, 72 h; series mostly up to 28.7 µM
In short: as §1

CP237 = assay: as above; conditions: P. falciparum in erythrocytes, SYBR Green DNA, 72 h; series mostly up to 28.7 µM
In short: as §1

CP238 = assay: as above; conditions: P. falciparum in erythrocytes, SYBR Green DNA, 72 h; series mostly up to 28.7 µM
In short: as §1

CP247 = assay: as above; conditions: P. falciparum in erythrocytes, SYBR Green DNA, 72 h; series mostly up to 28.7 µM
In short: as §1

CP250 = assay: as above; conditions: P. falciparum in erythrocytes, SYBR Green DNA, 72 h; series mostly up to 28.7 µM
In short: as §1

CP252 = assay: as above; conditions: P. falciparum in erythrocytes, SYBR Green DNA, 72 h; series mostly up to 28.7 µM
In short: as §1

CP256 = assay: as above; conditions: P. falciparum in erythrocytes, SYBR Green DNA, 72 h; series mostly up to 28.7 µM
In short: as §1

CP260 = assay: as above; conditions: P. falciparum in erythrocytes, SYBR Green DNA, 72 h; series mostly up to 28.7 µM
In short: as §1

Chain of Ubiquitin carboxyl-terminal hydrolase 1 (Homo sapiens) (O94782 whole entry, looked up): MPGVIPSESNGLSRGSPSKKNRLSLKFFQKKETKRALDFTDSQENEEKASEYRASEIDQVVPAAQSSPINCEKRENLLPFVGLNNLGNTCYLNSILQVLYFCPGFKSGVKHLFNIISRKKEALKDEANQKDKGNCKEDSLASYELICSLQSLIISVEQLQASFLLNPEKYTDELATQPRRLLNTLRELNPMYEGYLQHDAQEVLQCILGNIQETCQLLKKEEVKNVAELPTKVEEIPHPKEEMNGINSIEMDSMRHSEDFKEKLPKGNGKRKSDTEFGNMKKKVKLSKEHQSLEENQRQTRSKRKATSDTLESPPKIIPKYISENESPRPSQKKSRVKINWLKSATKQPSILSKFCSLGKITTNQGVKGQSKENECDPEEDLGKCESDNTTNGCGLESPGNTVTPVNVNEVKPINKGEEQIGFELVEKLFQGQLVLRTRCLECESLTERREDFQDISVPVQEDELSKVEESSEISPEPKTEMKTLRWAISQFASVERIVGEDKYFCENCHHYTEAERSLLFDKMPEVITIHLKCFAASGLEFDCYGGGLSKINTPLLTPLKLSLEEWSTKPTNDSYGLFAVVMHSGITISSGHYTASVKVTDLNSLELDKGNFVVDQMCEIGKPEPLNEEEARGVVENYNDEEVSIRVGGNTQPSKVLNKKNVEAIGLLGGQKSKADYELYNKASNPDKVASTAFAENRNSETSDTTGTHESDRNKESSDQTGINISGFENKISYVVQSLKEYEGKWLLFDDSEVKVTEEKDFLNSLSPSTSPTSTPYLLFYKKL
Chain of Luciferin 4-monooxygenase (Photinus pyralis) (P08659 whole entry, looked up): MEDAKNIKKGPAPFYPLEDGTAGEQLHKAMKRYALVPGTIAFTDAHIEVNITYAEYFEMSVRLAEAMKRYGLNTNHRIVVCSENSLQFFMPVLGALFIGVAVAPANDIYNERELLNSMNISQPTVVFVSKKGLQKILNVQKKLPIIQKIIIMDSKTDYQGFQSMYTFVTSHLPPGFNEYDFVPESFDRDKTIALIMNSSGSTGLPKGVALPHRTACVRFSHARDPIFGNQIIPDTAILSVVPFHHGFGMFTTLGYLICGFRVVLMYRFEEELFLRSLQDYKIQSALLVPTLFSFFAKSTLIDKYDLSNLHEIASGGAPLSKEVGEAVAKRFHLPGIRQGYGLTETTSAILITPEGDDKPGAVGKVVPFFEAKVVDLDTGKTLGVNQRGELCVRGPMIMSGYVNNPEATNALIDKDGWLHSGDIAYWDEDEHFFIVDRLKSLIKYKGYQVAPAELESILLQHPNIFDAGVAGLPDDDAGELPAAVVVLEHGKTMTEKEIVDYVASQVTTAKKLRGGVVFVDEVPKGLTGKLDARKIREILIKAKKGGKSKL

CCOC(=O)C(CS)NCCN[C@@H](CS)C(=O)OCC (stereo not given in full)
active: Potency [4] 10.2 µM
inactive: Potency [1] | Potency [2] | Potency [3] | Potency [5] | activity, negative = inhibition ([6]; parasite line A) -2.53% | activity, negative = inhibition ([6]; parasite line B) -3.46% | Potency (3D7) | Potency (7G8) | Potency (AA1029) | Potency (AS120) | Potency (ATS189) | Potency (ATS95) | Potency (C2A) | Potency (CP185) | Potency (CP191) | Potency (CP192) | Potency (CP194) | Potency (CP201) | Potency (CP203) | Potency (CP211) | Potency (CP215) | Potency (CP217) | Potency (CP237) | Potency (CP238) | Potency (CP247) | Potency (CP250) | Potency (CP252) | Potency (CP256) | Potency (CP260)
